HP1b chromo inh: HTS for Inhibitors of HP1-beta Chromodomain Interactions with Methylated Histone Tails | AID 540317, 2011 | Potency, µM (top dose mostly 114 µM), for inactives: at the top dose activity change, negative = inhibition, usual class: inhibitors | AlphaScreen HP1-beta / biotin-H3K9me3 peptide binding | 390,000 compounds, 0.56% hits; further: nearly all actives have a fitted effect of over 70% in size
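HP1-beta protein (50 nM final) preincubated 30 min at room temperature with biotinylated H3(1-18)K9me3 peptide (50 nM) in PBS pH 7.4, 0.01% Tween-20, then compound added for 30 min. AlphaScreen streptavidin donor/nickel chelate acceptor beads (10 ug/mL final), 30 min dark, luminescence read.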
12-LOX inh: Primary qHTS assay for inhibitors of human arachidonate 12S-lipoxygenase (ALOX12): Round 2 | Potency, µM (highest dose often 108 µM), for inactives: top-dose activity change, negative = inhibition, actives largely listed as inhibitors | purified 12hLO, xylenol orange hydroperoxide absorbance | Polyunsaturated fatty acid lipoxygenase ALOX12 (Homo sapiens), P18054 | AID 1671190, 2021 | 580,000 compounds, 1.1% hits; further: on the % scale 0 is the no-effect control and ±100 the full control effect
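Purified human 12hLO (150 nM final) in 25 mM Hepes, 0.01% Triton X-100, pH 7.0 was preincubated 15 min at room temperature with compound. Then 40 uM arachidonic acid was added, 30 min. Hydroperoxide was read by Fe-XO absorbance ratio 573/405 nm.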
Sfp inh: qHTS Assay for Inhibitors of Bacillus subtilis Sfp phosphopantetheinyl transferase (PPTase); 4'-phosphopantetheinyl transferase ffp (Bacillus subtilis), Q9F4F7; Potency, µM, for the others: largest response in the series, negative = inhibition, actives largely listed as inhibitors; Biochemical Sfp PPTase activity, qHTS; 310,000 compounds, 3.5% hits;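 further: the enzyme is Sfp with the accession as filed and its product quenches rhodamine fluorescence; 0% = enzyme reaction without inhibitor and -100% = no enzyme wells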
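Buffer: 50 mM Hepes-Na pH 7.6, 10 mM MgCl2, 0.01% Nonidet P-40, 0.01% BSA. Enzyme 15 nM, pre-exposed to compound 15 min; substrates then added and fluorescence change tracked over 30 min.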
BAZ2B inh: qHTS Assay for Inhibitors of BAZ2B | AID 504333, 2011 | Potency, µM (highest dose often 114 µM), for inactives: top-dose activity change, negative = inhibition, actives largely listed as inhibitors | AlphaScreen BAZ2B-H3K14Ac peptide displacement | 360,000 compounds, 4.4% hits | Bromodomain adjacent to zinc finger domain protein 2B (Homo sapiens), Q9UIF8; further: on the % scale 0 is the no-effect control and ±100 the full control effect; nearly all actives have a fitted effect of over 60% in size
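Compounds, titrated to a top concentration of 110 uM, were incubated 30 min at room temperature with preformed BAZ2B/acetyl-K14 H3 peptide complex (50 nM each). Proximity signal was measured by AlphaScreen after 20 min with beads.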
JMJD2A Tudor inh: qHTS Assay for Inhibitors of JMJD2A-Tudor Domain | Potency, µM (series often up to 114 µM), for the others: top-dose activity change, negative = inhibition, usual class: inhibitors | 390,000 compounds, 4.4% hits | Lysine-specific demethylase 4A (Homo sapiens), O75164 | AID 504339, 2011 | AlphaScreen JMJD2A-Tudor / H3K4me3 peptide binding; further: on the % scale 0 is the no-effect control and ±100 the full control effect; nearly all actives have a fitted effect of over 50% in size
Target sequence (O75164 whole entry, looked up, the tested form may be a part): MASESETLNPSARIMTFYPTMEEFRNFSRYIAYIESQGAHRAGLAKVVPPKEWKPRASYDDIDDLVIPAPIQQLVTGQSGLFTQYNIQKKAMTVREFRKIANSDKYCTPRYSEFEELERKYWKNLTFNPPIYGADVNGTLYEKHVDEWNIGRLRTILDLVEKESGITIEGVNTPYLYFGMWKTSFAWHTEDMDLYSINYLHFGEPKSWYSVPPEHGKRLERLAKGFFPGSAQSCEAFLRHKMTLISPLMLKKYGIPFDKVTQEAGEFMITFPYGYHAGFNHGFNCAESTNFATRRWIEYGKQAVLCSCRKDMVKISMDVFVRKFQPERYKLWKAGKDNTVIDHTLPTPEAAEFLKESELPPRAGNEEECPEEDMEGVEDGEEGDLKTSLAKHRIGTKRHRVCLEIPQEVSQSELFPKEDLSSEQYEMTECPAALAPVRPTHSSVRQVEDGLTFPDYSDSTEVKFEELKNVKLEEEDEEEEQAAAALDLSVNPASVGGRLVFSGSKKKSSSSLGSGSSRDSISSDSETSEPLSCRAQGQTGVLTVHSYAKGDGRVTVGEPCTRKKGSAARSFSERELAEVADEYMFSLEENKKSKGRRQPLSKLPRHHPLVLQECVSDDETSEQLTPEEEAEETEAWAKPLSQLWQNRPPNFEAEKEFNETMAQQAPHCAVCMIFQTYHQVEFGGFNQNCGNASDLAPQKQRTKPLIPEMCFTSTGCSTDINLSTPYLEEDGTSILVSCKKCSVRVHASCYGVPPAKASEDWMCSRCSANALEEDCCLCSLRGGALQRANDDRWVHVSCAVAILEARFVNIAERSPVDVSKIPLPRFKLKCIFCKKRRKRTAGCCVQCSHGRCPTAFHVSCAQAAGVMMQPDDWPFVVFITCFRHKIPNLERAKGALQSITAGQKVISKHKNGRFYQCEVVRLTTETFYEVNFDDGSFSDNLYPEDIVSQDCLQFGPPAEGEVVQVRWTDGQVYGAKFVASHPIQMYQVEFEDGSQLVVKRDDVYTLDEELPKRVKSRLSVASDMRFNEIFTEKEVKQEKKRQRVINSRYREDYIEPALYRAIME
G9a block: qHTS Assay for Inhibitors of Histone Lysine Methyltransferase G9a; Histone-lysine N-methyltransferase EHMT2 (Homo sapiens), Q96KQ7; G9a H3K9 monomethylation, AlphaScreen, 2 h; Potency, µM (series often up to 102 µM), inactives show top-dose activity, negative = inhibition, usual class: inhibitors; 350,000 compounds, 8.8% hits; AID 504332, 2011; further: on the % scale 0 is the no-effect control and ±100 the full control effect; nearly all actives have a fitted effect of over 75% in size
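G9a (20 nM) was preincubated 15 min with compound, then reacted 2 h at room temperature with 500 nM biotin-H3K9 peptide and 20 µM SAM. Monomethyl-H3K9 detected by AlphaScreen using anti-H3K9me1 antibody.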
An asterisk follows results filed as active; i = inactive; ? = inconclusive; · = no result given; [ ] = another dose, or the depositor's remark. Shown are actives, neighbours in structure and some others; about 8.7% of the full set was active somewhere. The call rests on the fitted dose curve; in most records, active means well fitted curve in the direction sought with a large enough effect; inconclusive means small, poorly fitted or top-dose-only effect, or another doubt; inactive means no such curve, though single readings can be large; an effect the other way counts as inactive or inconclusive. Potency means the concentration at half of the fitted maximal effect.

SMILES | HP1b chromo inh | 12-LOX inh | Sfp inh | BAZ2B inh | JMJD2A Tudor inh | G9a block
CC1=NS(=O)(=O)N(CCc2ccccc2)C=C1C(=O)O | · | 8.3% | · | · | · | ·
COc1ccc(NC(=O)N2CCCC(c3noc(COc4ccccc4)n3)C2)c(C)c1 (stereo unspecified) | · | -2.1% | · | · | · | ·
CCCCn1c(N)nc2ccccc21 | 29.7% | 6.4% | 4.0% | 15.1% | -16.0% | 17.1%[12.7 µM]
COc1ccccc1N/N=C/c1ccc2c(c1)OCO2 | -23.0% | ? | -6.2% | ? | ? | 7.08µM*
CCOc1cc(/C=C2\C(=O)N(c3nc(-c4ccc(Br)cc4)cs3)N=C2c2ccccc2)ccc1O | ? | · | -26.8% | ? | ? | ?
O=C1C(Cl)=C(Nc2ccccc2O)C(=O)N1c1ccccc1 | ? | -9.1% | 22.4µM* | ? | 35.5µM* | 7.94µM*
Cc1ccc(C2C(/C=C3/SC(=S)NC3=O)=C(c3cccs3)Oc3ccccc32)cc1 (stereo unspecified) | ? | ? | -8.3% | 25.1µM* | 35.5µM* | 31.6µM*
CCOC(=O)N1CCc2c(sc(NC(C)=O)c2C(N)=O)C1 | 46.1% | -14.7% | · | · | 0.0% | ·
CCOC(=O)c1cnc2ccc(OCC)cc2c1NCc1ccccc1 | 308.0% | -7.6% | 31.6µM* | 141.1% | 157.4% | 100.6%[59 µM]
CN(C)c1ccc(CN2CC[C@H](c3nc4cc(Cl)ccc4o3)C2)cc1 | · | 3.3%[176 µM] | · | · | · | ·
NC(=O)c1nc(Nc2ccccc2)sc1NC(=O)c1c(F)cccc1F | 1.0%[57 µM] | -13.6% | · | 8.8% | -4.9% | -1.8%[59 µM]
CCC(C)(C)n1nnnc1C(c1cc2cc(C)ccc2[nH]c1=O)N1CCCC1 (stereo unspecified) | 23.2% | 4.5% | 14.1µM* | -4.4% | -17.7% | 8.91µM*
Cc1cc(C)nc(Sc2ncnc(N)c2[N+](=O)[O-])n1 | 49.7% | -6.1% | 50.1µM* | ? | -13.1% | -4.5%[12.7 µM]
CCN1CCN(c2ccc(S(=O)(=O)N3CCCCC3)cc2NC(=O)c2cccc(C(F)(F)F)c2)CC1 | -11.4% | ? | · | -9.5% | -34.5% | 12.6µM*
CCOc1ccc(N2CSC3=C(C#N)C(c4ccco4)CC(=O)N3C2)cc1 (stereo unspecified) | 3.6% | ? | 3.16µM* | 44.7µM* | -8.3% | 1.78µM*
C/C=C/Cn1c(SC)nc2c1c(=O)[nH]c(=O)n2C | 5.1% | ? | ? | -2.5% | -6.2%[11.4 µM] | 8.91µM*
COCCN(CC(=O)Nc1ccccc1C(F)(F)F)C(=O)/C=C/c1cc(Cl)c2c(c1)OCO2 | 28.0% | -80.7% | · | -2.6% | -22.3% | 5.5%[12.7 µM]
CCN1CCN(c2ccc(S(=O)(=O)N3CCOCC3)cc2NC(=O)c2ccc(Cl)cc2Cl)CC1 | 15.7% | ? | · | -4.4% | -16.2% | 12.6µM*
COCCn1nnnc1C(c1cccc(OC)c1OC)N1CCN(C(=O)c2ccco2)CC1 (stereo unspecified) | 28.9% | -14.5% | 5.5% | -18.2% | -9.6% | 50.1µM*
O=C(CN1CCCN(S(=O)(=O)c2ccc(Br)s2)CC1)Nc1ccc(Cl)cc1 | 12.7% | ? | -8.2% | 3.5% | -10.6% | 12.6%[12.7 µM]
CNc1ccc(C(=O)c2ccccc2C(=O)O)cc1[N+](=O)[O-] | 28.1% | -3.8% | 2.7% | -24.4% | ? | -35.2%
C/C(=N/NC(=O)c1ccc(Br)s1)c1ccncc1 | 31.6% | ? | 10.4% | -20.0% | -12.4% | 70.8µM*
CCCOc1ccc(CNC2CC2)cc1 | · | -2.8% | · | · | · | ·
CN(C)c1ccc(-c2ccc3ncnc(N(C)C)c3c2)cc1 | · | -26.4% | -16.0% | · | · | -3.8%[0.501 µM]
Cc1nn(-c2ccccc2)c(N)c1N=Nc1cccc(S(=O)(=O)N2CCOCC2)c1 | ? | 0.0% | 4.9% | 28.2µM* | ? | ?
CCN1c2ccccc2N(C)C1(C)c1ccccc1 (stereo unspecified) | 31.6µM* | · | 31.6µM* | 28.2µM* | 8.91µM* | 2.51µM*
CCN(CC)c1nc(N)c2c(N)nc3c(c2c1C#N)CC(c1ccccc1)O3 (stereo unspecified) | 36.9% | -5.4% | -9.3% | 15.9% | -14.9% | 37.1%[59 µM]
Cc1nc(SC(C)C(=O)c2c(N)n(C)c(=O)n(C)c2=O)c2c(C)c(C)sc2n1 (stereo unspecified) | 12.1% | ? | · | -9.9% | ? | 7.08µM*

From PubChem BioAssay
